Bioassay records from PubChem.
CBX7 inh: CBX7 chromodomain binding inhibitors, primary screen, biochemical, AlphaScreen. AlphaScreen His6-CBX7 / biotin-H3K27me3 peptide binding; stronger effect = lower value. 1.1% of 66,000 active. normalised signal (fraction of DMSO) (concentration not given with the values). AID 1224903, 2016; in the data active = normalised signal below about 0.5
Target sequence (O95931 whole entry, looked up): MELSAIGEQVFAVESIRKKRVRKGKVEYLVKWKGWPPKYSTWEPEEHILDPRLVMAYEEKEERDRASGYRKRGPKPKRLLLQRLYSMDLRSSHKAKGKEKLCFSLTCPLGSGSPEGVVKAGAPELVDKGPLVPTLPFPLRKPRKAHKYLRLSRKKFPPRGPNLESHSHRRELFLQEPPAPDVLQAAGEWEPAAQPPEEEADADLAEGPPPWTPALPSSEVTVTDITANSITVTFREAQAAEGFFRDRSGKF
Starred values were filed as active, the others as inactive. This excerpt belongs to a sample that is enriched for hits.

SMILES	CBX7 inh
CCOC(=O)C1CCN(c2c(N3CCN(c4cc(C)ccc4C)CC3)c(=O)c2=O)CC1	0.943
c1ccc(-c2csc(Nc3cccc4ccccc34)n2)cc1	0.821
CCOc1ccccc1CNC(=O)CCc1cn(C)c2ccccc12	0.845
CCCn1cnc2cc(NCc3cccc(OC)c3OC)ccc21	0.673
CCOc1cccc(CNc2ccc3[nH]c(=O)[nH]c3c2)c1OCc1ccc(Cl)cc1	0.445*
O=C1CN(C(=O)Cc2ccc(F)cc2)C(c2ccccc2)c2cc(F)ccc2N1 (stereo unspecified)	0.972
Cc1cc2ncn(CC(O)COC3CCCCC3)c2cc1C (stereo unspecified)	0.0441*
Cc1cc(C)cc(-n2c(C)nc3cc(C(=O)NCc4ccccn4)ccc32)c1	1.08
CCc1ccc(NS(=O)(=O)c2ccc3[nH]cc(C(=O)NC)c(=O)c3c2)cc1	1.11
COc1ccc(S(=O)(=O)N2CCCCC2c2cccnc2)cc1 (stereo unspecified)	0.964
COc1ccc(CN2C(=O)c3cccnc3C2Nc2ccc(Br)c(C)c2)cc1 (stereo unspecified)	0.149*
Cc1c(NC(=O)c2cccc(Cl)c2)cccc1-c1nc2ncccc2o1	1.07
O=S(=O)(c1ccccc1)N1CCN(c2ccc3nnc(-c4ccccc4)n3n2)CC1	0.1*
CC1CC(O)(C#CCNc2ccc(Cl)cc2)C(C)CN1C (stereo unspecified)	1.05
O=C(O)c1c2c(nc3ccc(S(=O)(=O)N4CCC(C(=O)O)CC4)cc13)CCCCC2	1.02
CCCCSCCCNC(=O)C1CCN(Cc2nc(-c3ccc(OC)c(OC)c3)oc2C)CC1	1.15
Cc1ccc(C)c(N(C)C(=O)Cn2ncc3c2-c2ccccc2OC3)c1	0.932
COc1ccc(-n2nnc3c(=O)n(CC(=O)NC4CCCC4)cnc32)cc1	1.04
OC(CN1CCCCC1)Cn1c2ccccc2c2ccccc21 (stereo unspecified)	0.865
CC(C)NC(=O)c1ccc2c(c1)N(Cc1ccc(Cl)cc1)C(=O)c1ccccc1S2=O (stereo unspecified)	1.01
CC(NC(=O)c1ccc2c(c1)NC(=O)CN2C)c1ccccc1 (stereo unspecified)	1.02
Cc1onc(-c2c(F)cccc2Cl)c1C(=O)NCC1COc2ccccc2O1 (stereo unspecified)	0.472*
Oc1ccc(-c2nc(-c3ccc(F)cc3)c(-c3ccc(F)cc3)[nH]2)cc1	1.17
Brc1ccc(CNc2ccc3c(c2)ncn3-c2ccccc2)cc1	0.24*
Cc1ccc(CNC(=O)CN2C(=O)COc3ccc(C(C)(C)C)cc32)cc1	1.11
SMILES	CBX7 inh
Cc1cc2ncn(CC(O)COCC3CC=CCC3)c2cc1C (stereo unspecified)	0.649
CCc1nc2ccccc2n1CC(O)COc1ccccc1Cl (stereo unspecified)	0.916
CC1CN(S(=O)(=O)c2ccc(C(=O)Nc3nc(-c4ccncc4)cs3)cc2)CC(C)O1 (stereo unspecified)	0.991
COc1ccc(Cc2nnc(NC(=O)c3cccc(NC(=O)C(C)C)c3)s2)cc1	0.975
CCc1ccc(CNc2ccc3c(c2)ncn3C)cc1	0.532
Cc1ccc(-c2csc(NC(=O)c3ccc(S(=O)(=O)N4CCCC4)cc3)n2)cc1	1.1
COc1ccc2cc(CCNC(=O)c3cccc(F)c3)c(=O)[nH]c2c1	0.99
FC(F)(F)c1cccc(N2CCN(c3nc4cccnc4s3)CC2)c1	0.977
CCn1cnc2cc(NCc3ccc(Br)cc3)ccc21	0.956
COc1ccc(OC)c(NS(=O)(=O)c2ccc(OC)c3ncccc23)c1	1.03
Cc1ccn2c(NC3CCCC3)c(-c3ccncc3)nc2c1	0.98
CCOc1ccc(N2C(=O)c3cccnc3C2Nc2ccc(Br)c(C)c2)cc1 (stereo unspecified)	0.164*
CCOC(=O)c1cc(-c2ccccc2)n(CC(=O)N(C)c2ccc(OC)cc2)c1C	0.849
COc1ccc(-c2nc(CS(=O)(=O)CC(=O)N3CCOCC3)c(C)o2)cc1	1.03
O=C(CN1CCCCC1)Nc1c2c(nc3ccccc13)CCCC2	0.904
O=S(=O)(c1cccc2nsnc12)N(CCOc1cccc2ccccc12)C1CCCCC1	0.787
COc1ccccc1CNc1ccc2c(c1)ncn2-c1ccc(C)cc1	0.22*
O=S(=O)(c1ccc2nc(-c3ccccc3)[nH]c2c1)N1CCCCCC1	0.798
CC1(C)Cc2ccccc2-c2nnc(-c3cccnc3)n21	0.988
COc1ccc(-c2n[nH]c(C)c2-c2ccc(F)cc2)c(O)c1	0.741
COc1ccc(OC)c(-c2nc3ccccc3nc2-c2ccccc2)c1	1.24
CN(C1CCCCC1)S(=O)(=O)c1ccc(C(=O)Nc2nc(-c3ccccn3)cs2)cc1	0.887
O=C(Nc1ccccc1Cl)c1csc2c1CCCCC2	1.14
C=CCc1ccccc1OCC(O)CN1CCC(C)CC1 (stereo unspecified)	1.51
O=C(CCCN1Cc2ccccc2C1)Nc1c2c(nc3c1CCC3)CCCC2	1.04
c1ccc(Oc2ccc(-c3[nH]c(-c4ccccc4)nc3-c3ccccc3)cc2)cc1	0.466*
CCCn1cnc2cc(NCc3cccc(OC)c3O)ccc21	0.913
COc1cc(C(=O)Nc2ccccn2)cc(OC)c1OC	1.08
O=C(Nc1nc(-c2ccccn2)cs1)c1ccc(S(=O)(=O)N2CCCc3ccccc32)cc1	0.892
Cc1cc(C)c(-c2csc(NC(=O)c3cccc(Oc4ccccc4)c3)n2)c(C)c1	1.1
